Among all 1,300 compounds or so, about 100 (7.7%) were called active. Inconclusive results (about 19%) are left out. Calls follow the shape of the dose curve; as a rule, active = well fitted activation curve with a large enough effect; inconclusive = small, poorly fitted or top-dose-only effect; inactive = no such curve, though single readings can be large or run the other way. A selection follows.

Data on 54 compounds can be found in PubChem BioAssay AID1963318 (National Center for Advancing Translational Sciences (NCATS), 2024).
Potency is read from the fitted curve at half-maximal effect.

Sequence of Luciferin 4-monooxygenase (Photinus pyralis) (P08659 whole entry, looked up): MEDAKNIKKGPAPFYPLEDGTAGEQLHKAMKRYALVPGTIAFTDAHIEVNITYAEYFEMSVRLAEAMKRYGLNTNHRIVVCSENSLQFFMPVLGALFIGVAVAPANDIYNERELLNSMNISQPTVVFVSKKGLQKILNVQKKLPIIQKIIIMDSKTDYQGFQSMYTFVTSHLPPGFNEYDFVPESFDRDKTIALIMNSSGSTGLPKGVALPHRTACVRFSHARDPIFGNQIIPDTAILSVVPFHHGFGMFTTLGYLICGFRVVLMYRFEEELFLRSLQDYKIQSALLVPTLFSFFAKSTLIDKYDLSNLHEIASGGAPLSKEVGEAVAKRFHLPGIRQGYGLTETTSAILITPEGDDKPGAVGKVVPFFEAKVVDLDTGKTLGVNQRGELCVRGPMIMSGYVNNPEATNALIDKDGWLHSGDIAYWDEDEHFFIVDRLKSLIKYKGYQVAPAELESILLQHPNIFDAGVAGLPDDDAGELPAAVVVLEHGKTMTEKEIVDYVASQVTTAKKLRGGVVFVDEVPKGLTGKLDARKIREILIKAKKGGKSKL

The assay addresses Luciferin 4-monooxygenase (Photinus pyralis) (UniProt P08659). Briefly: Firefly luciferase (FLuc-C-HiBiT) SDR gain of signal screen - without ATP. Also: nearly all actives have a fitted effect of over 55% in size. As to conditions: Purified FLuc-C-HiBiT, Nano-Glo HiBiT luminescence, no ATP; series mostly up to 32.7 µM; activation (signal gain): at the top concentration. The source says:
PI: James Inglese Ph.D. National Center for Advancing Translational Sciences (NCATS), National Institute of Health (NIH), Maryland Discovery and optimization of novel protein-binding ligands underlies many of the methods and applications of biology, drug discovery, clinical diagnostics, and environmental toxicology. Assays for detecting the interaction of, for example, a molecule with a macromolecular target also referred to here as the target of interest (TOI) is dependent on a compatible output technology. Depending on the nature and knowledge surrounding the TOI, whether a receptor, enzyme, regulatory subunit or scaffold, or a sequence-defined nucleic acid folded into a complex tertiary structure, assay strategies can vary widely. Here we exploit ligand-biased changes in the structural dynamics of the target protein to control reporter alpha complementation allowing a non-competitive, non-functional, non-separation measure of ligand-target interaction. […] Secondly, we show the specificity and sensitivity of the SDR for the Abelson tyrosine kinase (ABL1) compared to the serine/threonine protein kinase A, using an enriched chemical library of 128 compounds selected, in part, for activity annotated with ABL1 kinase activity using the Pharos database (3). References: (1) A. S. Dixon et al., NanoLuc Complementation Reporter Optimized for Accurate Measurement of Protein Interactions in Cells. ACS Chem Biol 11, 400-408 (2016). […] Chemistry & Biology, 19, 1060 - 1072 (2012). (3) K. J. Kelleher et al., Pharos 2023: an integrated resource for the understudied human proteome. Nucleic Acids Res 51, D1405-D1416 (2023).
1. Reagent. Dispense 4 uL FLuc-C-HiBiT enzyme-buffer solution per well at a final enzyme concentration of 10 nM with or without 10 uM ATP into columns 2-48 of white, solid bottom medium bind 1536-well plates (Greiner Bio-One) by BioRaptr 2. Dispense respective buffer without enzyme at 4 uL/well in column 1 of assay plates. 2. Compounds. Library compounds and PTC124 control added at 23 nL per well, transfer by Pin Tool. 3. Incubation. Incubate enzyme and compounds at room temperature for >30 min, protect from light. 4. Reagent. (SDR assay) Add 3 uL/well of Nano-Glo HiBiT reagent (Promega) to assay plates for SDR assay without ATP. 5. Incubation. Incubate enzyme and substrate or detection reagent at room temperature for 5-10 min, protect from light. 6. Detector. HiBiT SDR assay measured using CCD-based camera (ViewLux) with settings as follows: Exposure, 1 sec; Gain, High; Speed, Slow; Binning, 2X. REFERENCES: Inglese J, Shamu CE and Guy RK, Reporting data from high throughput screening of small molecule libraries, Nature Chemical Biology, 2007, 3(8): 438-441. doi.org/10.1038/nchembio0807-438.
In general terms: HiBiT is a short tag that completes a luciferase, so light tracks the accessible tagged protein.
On to `CNc1nc(C(=O)NCc2ccc3[nH]c(-c4ccc(F)cc4)c(C)c3c2)cs1`, for which the “activation (signal gain)” value was 13.1% (inactive).
In the case of `OCC1CCCN(c2ncnc3c2cnn3-c2ccccc2)C1` (centres undefined), the Potency is 1.76 µM (active).
On to `O=C(Nc1ccccc1)c1nc2c(o1)CCN(Cc1cccc(Cl)c1)CC2`, for which the “activation (signal gain)” value was 18.4% [at 49.3 µM] (inactive).
The same measure, in the same setting: with `O=C(CCCc1ccccc1)N1CCC2(CC1)CC(O)CCO2` (centres undefined) the figure was 21.2% (inactive); with `Oc1cccc(-c2cc3c(cn2)CN(Cc2cccnc2)CCN3)c1`, 18.1% [at 49.3 µM] (inactive).
As to `CC(=O)Nc1ccc(NC(=O)CCCc2nc(-c3ccc(C(C)(C)C)cc3)no2)cc1`, the “activation (signal gain)” value is 24.7% (inactive).
Regarding `Oc1ccc(-c2nc(C3CC3)nc3c2CCN(Cc2cccc(F)c2)CC3)cc1`, the “activation (signal gain)” value is 9.06% (inactive).
Same read-out and setting: with `COc1cc(F)ccc1-c1ccc(COc2ccc3c(cnn3CCC(=O)O)c2)cc1` the figure was 10.6% [at 49.3 µM] (inactive); with `Cc1nn(-c2ccc(C(C)C)cc2)c(C)c1[C@@H]1C=C[C@@H](NC(=O)Nc2ccccc2)C1`, 14.5% [at 49.3 µM] (inactive); with `CCOC(=O)C1CCN(C(=O)c2cccc3c2CCN3C(=O)Nc2ccccc2)CC1`, 16.3% (inactive).
Still for that read-out and setting: next, `Cc1nn(-c2ccc(C(C)(C)C)cc2)c(C)c1[C@@H]1C=C[C@@H](NC(=O)c2ccco2)C1`: 9.96% [at 49.3 µM] (inactive).
In the case of `CC(=O)c1nn(-c2ccc(OC(F)(F)F)cc2)nc1Nc1ccccc1`, the “activation (signal gain)” value is 14.5% (inactive).
Turning to `Cn1ccnc1CN1CCc2nc(C(=O)Nc3ccccc3)oc2CC1`, the “activation (signal gain)” value is 18.4% [at 49.3 µM] (inactive).
On the same count and under the same terms, with `CC(C)C(=O)Nc1cc(-c2nc3ccccc3s2)ccc1Cl` the figure was 11.7% (inactive).
Still for that read-out and setting: with `Fc1ccc(Nc2nc(-c3ccccc3F)no2)cc1` the figure was 22% (inactive); with `COc1ccc(CC(=O)Nc2ccc(-c3nc4ccccc4s3)c(C)c2)cc1`, 11.5% (inactive); with `OCCN1CCN(c2nc(N3CCCCC3)c3cnn(-c4ccc(Cl)cc4)c3n2)CC1`, 11.8% (inactive).
Regarding `Cc1ccc2cc(CN3CCN(CC(N)=O)CC3)c(-c3cccs3)nc2c1`, the “activation (signal gain)” value was 17.7% (inactive).
The same measure, in the same setting: next, `CC(=O)c1ccc(NC(=O)CSc2nnc(NC(=O)Nc3ccccc3)s2)cc1`: 19.1% (inactive); `Cc1nn(-c2ccc(C(C)C)cc2)c(C)c1[C@@H]1C=C[C@@H](NC(=O)CC2(CC(=O)O)CCCC2)C1`: 15.4% (inactive).
The same measure, in the same setting: next, `Cc1cccc(-c2cccc(NC(=O)C3CCCN(C(=O)CC(F)(F)F)C3)c2)c1` (centres undefined): 12.4% (inactive); `Cc1cccc(C(=O)Nc2ccc(-c3nc4ccccc4s3)c(C)c2)c1`: 21.9% (inactive).
On the same count and under the same terms, next, `CN1c2cc(C(=O)Nc3ccccc3)ccc2C(=O)N2CCCCCC21` (centres undefined): 17% (inactive); `O=C(/C=C/c1ccccc1)Nc1cc(-c2nc3cc(Cl)ccc3o2)ccc1Cl`: 14.8% (inactive).
Regarding `Cc1nnn2c(C(=O)NC3CC3)cccc12`, the “activation (signal gain)” value is 15.7% [at 65.7 µM] (inactive).
Still for that read-out and setting: with `O=C(NCc1ccc(F)c(Cl)c1)C1CCN(C(=O)c2ncn3c2COC(c2ccccc2)C3)CC1` (centres undefined) the figure was 12% (inactive).
On to `COc1ccccc1OC1(C(=O)O)CCN(c2ncnc3nc[nH]c23)CC1`, for which the “activation (signal gain)” value is 11.8% (inactive).
Take `Cc1ccc(-n2ncc3c(N4CCC(C(N)=O)CC4)ncnc32)cc1`: the “activation (signal gain)” value is 15.7% (inactive).
Same read-out and setting: with `Cc1ccc(Nc2c(-c3ccc(N(C)C)cc3)nc3nc[nH]n23)cc1` the figure was 18.3% (inactive).
`CCc1cccc(NC(=O)c2cc(-c3ccccc3)n[nH]2)c1`: the “activation (signal gain)” value was 25.8% (inactive).
For the compound `Cc1cc(C)n(CCC(=O)N2CCC(Cc3noc(C4CC4)n3)C2)n1` (centres undefined), the “activation (signal gain)” value was 9.71% (inactive).
The same measure, in the same setting: with `COc1cccc(-c2nc3ccc(-c4ccc5c(c4)OCO5)cc3o2)c1OC` the figure was 24.4% (inactive).
Same read-out and setting: with `Cc1cc2nn(-c3ccc(Cl)cc3)nc2cc1NC(=O)C(C)C` the figure was 17.2% (inactive).
Regarding `COc1ccc(C)cc1NC(=O)Nc1cccc(-c2ccc(N3CCCCC3)nn2)c1`, the Potency was 8.81 µM (active).
Take `C[S+](=O)([O-])CCn1ncc2cc(OCc3cccc(-c4ccccc4)c3)ccc21`: the “activation (signal gain)” value was 15.9% [at 49.3 µM] (inactive).
On the same count and under the same terms, next, `Cc1ccc(-c2nc(C(=O)N(C)Cc3ccccc3)no2)cc1`: 13.1% (inactive); `O=C(COc1ccc(Cl)cc1)Nc1ccc(-c2nc3cc(Cl)ccc3o2)c(O)c1`: 11.7% (inactive); `CN1CCN(C[C@@H]2CN(C(=O)CCCc3ccccc3)C[C@@H]2CO)CC1`: 8.6% (inactive).
For `OCc1cccc(-c2cc3c(cn2)CN(Cc2ccccc2)CCN3)c1`, the “activation (signal gain)” value is 19.2% [at 49.3 µM] (inactive).
As to `Cc1ccc(-c2nnc(SCc3ccccc3C)o2)cc1`, the “activation (signal gain)” value is 13.5% (inactive).
The same measure, in the same setting: next, `Cc1nn(-c2ccc(C(C)C)cc2)c(C)c1[C@@H]1C=C[C@@H](NC(=S)NCC(C)C)C1`: 13.7% [at 49.3 µM] (inactive); `OC1(CN2CCCCC2)CCN(c2nc3ccccc3s2)C1` (centres undefined): 16% (inactive).
Consider `O=C(NCC1CC1)C1CCN(C(=O)c2ncn3c2COC(c2ccccc2)C3)CC1` (centres undefined), for which the “activation (signal gain)” value is 12.6% (inactive).
The same measure, in the same setting: with `O=C(NCc1ccccc1)C1CCN(C(=O)c2ncn3c2COC(c2ccccc2)C3)CC1` (centres undefined) the figure was 16.6% (inactive); with `CCNC(=O)C1C(c2cccc(NC(=O)c3ccc(OC)cc3)c2)OC(=O)N1Cc1ccc(C)cc1` (centres undefined), 19.8% (inactive).
Still for that read-out and setting: with `CC(=O)Oc1ccccc1C(=O)Nc1ccc(-c2nc3ccc(C)cc3s2)cc1` the figure was 20.9% (inactive); with `Cc1ccc(Cl)cc1-n1ncc2c(N3CCC(C(N)=O)CC3)ncnc21`, 12% (inactive).
Regarding `O=C(NC1CCN(c2cc(-c3ccc(F)cc3)[nH]n2)C1)c1cc2ccccc2[nH]1` (centres undefined), the “activation (signal gain)” value is 18.6% (inactive).
In the case of `Cc1ccc(C(=O)Nc2ccc(-c3nc4ccccc4s3)c(O)c2)cc1`, the “activation (signal gain)” value is 15.8% (inactive).
`Cc1ccc(C2Cn3nnc(C(=O)N4CCC(C(=O)NCCc5ccccc5)CC4)c3CO2)cc1` (centres undefined): the “activation (signal gain)” value was 9.42% (inactive).
For the compound `COc1ccc(-c2cc(N3CCCC(NC(=O)c4ccsc4)C3)n[nH]2)cc1` (centres undefined), the “activation (signal gain)” value is 19.3% (inactive).
As for `COc1ccc(-c2nc3ccccc3s2)cc1NC(=O)COc1ccccc1C`, the “activation (signal gain)” value is 7.67% (inactive).
The same measure, in the same setting: with `O=C([C@@H]1C[C@@H](O)[C@H](O)[C@@H]2NC(=S)N(c3ccc(OC(F)(F)F)cc3)[C@@H]21)N1CCCCC1` the figure was 18.3% (inactive); with `O=C(CSc1ccc(F)cc1)Nc1ccccc1-c1nc2ccccc2s1`, 10.6% (inactive).
